Hits are enriched below; roughly 4.7% of the tested compounds scored in any of these assays.
D1 ag – activates the human D1 dopamine receptor. AID 504660. activation, % at 2 µM. HEK293 T-REx D1 cells, calcium flux, agonist mode. 1% of 360,000 active
Target sequence (P21728 whole entry, looked up): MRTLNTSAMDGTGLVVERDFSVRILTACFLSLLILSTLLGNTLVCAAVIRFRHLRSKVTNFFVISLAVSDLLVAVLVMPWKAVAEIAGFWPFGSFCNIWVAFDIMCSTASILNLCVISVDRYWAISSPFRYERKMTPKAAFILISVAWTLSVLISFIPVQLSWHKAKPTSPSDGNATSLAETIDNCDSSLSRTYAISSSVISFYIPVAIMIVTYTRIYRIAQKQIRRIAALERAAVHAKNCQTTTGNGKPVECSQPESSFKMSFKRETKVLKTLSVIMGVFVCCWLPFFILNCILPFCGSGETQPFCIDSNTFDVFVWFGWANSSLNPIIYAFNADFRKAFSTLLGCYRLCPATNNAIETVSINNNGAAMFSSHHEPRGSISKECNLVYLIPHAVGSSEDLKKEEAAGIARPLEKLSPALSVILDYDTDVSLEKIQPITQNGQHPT
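Agonism was scored from calcium flux recorded over 180 s (1 read/s) after pintool compound addition, following a 10-cycle baseline. Cells were inducible force-coupled HEK293 TREx D1, plated overnight at 30 C and loaded with no-wash calcium dye.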
D1 PAM – enhances dopamine response at the human D1 receptor; P21728; HEK293 TREx D1 cells, calcium flux, dopamine EC20 potentiation; potentiation, % at 10 µM; 0.036% of 360,000 active; in the data active = potentiation above about 30%
TRHR agonist – TRH receptor (human) agonism; TRHR cells, calcium flux fluo-8, FDSS agonist mode; activation, % at 2 µM; 0.18% of 360,000 active
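TRHR-expressing cells, plated overnight in medium with 10% serum, were loaded with fluo-8 calcium dye at room temperature. After a 10 s baseline, library compound was pin-added and calcium release was recorded kinetically (ex 480/em 530) as agonist response.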
TRHR PAM – allosterically enhances the human TRH receptor; P34981; TRHR cells, fluo-8 calcium fluorescence, EC20 TRH enhancement; enhancement, % at 2 µM; 0.66% of 360,000 active; in the data active = enhancement above about 30%
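TRHR-expressing cells loaded with fluo-8 calcium dye were read kinetically (ex 480/em 530) during compound addition, then stimulated with an EC20 of TRH (10 nM final). Enhancement of the Gq-mediated intracellular calcium response was scored.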
D1 antag – blocks dopamine activation of the human D1 receptor | P21728 | HEK293 TREx D1 cells, calcium flux, dopamine EC80; stronger effect = lower value | activity change, negative = inhibition, % at 10 µM | 3.2% of 360,000 active | AID 504652; in the data active = activity change below about -30%
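Tetracycline-induced HEK293 Trex D1 cells, force-coupled to calcium, dye-loaded; compounds added and read 180 s, then EC80 dopamine added and calcium flux tracked kinetically another 180 s.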
Numbers stand for hits; i = inactive; nt = no result shown; ! = not confirmed by another sample. Rule as the data show it, unless noted: active = activation above about 30%; inactive = the rest.

SMILES | D1 ag | D1 PAM | TRHR agonist | TRHR PAM | D1 antag
C[C@H](NC(=O)c1nc[nH]c1C(=O)N[C@@H](Cc1ccccc1)C(=O)OC(C)(C)C)C(=O)OCc1ccccc1 | i | i | i | i | i
CCC(C)Sc1ccc([C@@H]2[C@H]3C(=O)N(CC)C(=O)[C@H]3[C@]3(C(=O)OC)CCCCN23)cc1 (stereo partly specified) | i | i | i | i | i
COc1ccc(CN2CCN(CCCc3ccccc3)CC2)c(OC)c1 | i | i | i | 55 | i
CCN(C(=O)Cn1c(=O)n(Cc2ccc3c(c2)OCO3)c(=O)c2ccc(C(=O)NC3CCCCC3)cc21)c1cccc(C)c1 | i | i | i | i | -54
COC(=O)c1[nH]c2ccc(Cl)cc2c1NC(=O)CCN1CCOCC1 | i | i | i | i | -38
COCCN(C(=O)COC(=O)c1cccnc1Cl)c1c(N)n(Cc2ccccc2)c(=O)[nH]c1=O | i | i | i | i | i
CCOc1ccc(C(=O)/C=C/c2ccc(SC)cc2)cc1 | i | i | i | i | -30
O=C(O)c1ccc(NC(=O)c2ccc(Br)c(S(=O)(=O)N3CCCC3)c2)cc1 | i | i | i | i | i
CC(C)[C@H](NC(=O)c1ccc(Cl)c([N+](=O)[O-])c1)C(=O)NCc1ccc(F)cc1 | i | i | i | i | i
COc1ccc2nc(SCC(=O)N(C)C3CCCCC3)[nH]c2c1 | i | nt | i | i | i
CCn1c2ccccc2c2cc(N)ccc21 | i | i | i | i | i
O=C(CSc1ccccn1)N1CCCC(Nc2ccccc2)C1 (stereo unspecified) | i | i | i | i | i
O=S(=O)(c1ccc(Cl)cc1)c1nnn2c1nc(NCc1ccccc1)c1sccc12 | i | i | i | i | i
COc1c(-c2ccc(O)cc2)oc2cc(O)cc(O)c2c1=O | i | i | i | i | i
C=CCn1c(SCC(=O)NC2CC2)nc2sc(CC)cc2c1=O | i | i | i | i | i
O=C(C1CC1)N1CCc2cc(Br)cc(S(=O)(=O)Nc3ccc(F)c(F)c3)c21 | i | i | i | i | -31
O=S(=O)(Nc1cc(S(=O)(=O)N2CCOCC2)ccc1NCC1CCCO1)c1ccccc1F (stereo unspecified) | i | nt | i | i | i
CCc1ccccc1NC(=O)Cn1nc(C(F)(F)F)c2c1CCCC2 | i | i | i | i | i
COc1cccc(N/C(=N/C(=S)Nc2ccc(C)cc2C)Nc2nc(C)cc(C)n2)c1 | i | i | i | i | -61
O=C(c1cc(-c2ccc(Cl)cc2)on1)N(Cc1cccc(F)c1)Cc1ccco1 | 33 | i | i | i | i
Cc1nn(C)c2c1c(C(F)(F)F)cc(=O)n2CC(=O)N1CCC(C)CC1 | i | i | i | i | i
CC(C)CN(c1ccccc1)S(=O)(=O)c1nnc(NC(=O)C(C)C)s1 | i | i | i | i | -40.6
CCc1ccc(NC(=O)CSc2ccc3nnc(CCNS(=O)(=O)c4ccc(OC)cc4)n3n2)cc1 | i | i | i | i | i
COc1cc(NC(=O)c2ccco2)c(OC)cc1NC(=O)Nc1ccc(Cl)cc1 | i | i | i | i | -44.2
Cn1cc([N+](=O)[O-])cc1-c1nc2ccccc2n1C | i | i | i | i | -33.7
SMILES | D1 ag | D1 PAM | TRHR agonist | TRHR PAM | D1 antag
COC(=O)c1ccc(Cn2c(SCc3ccc(F)cc3)nc3ccncc32)cc1 | i | i | i | i | i
NC(=O)C1(c2ccccc2)CCCN1C(=O)c1ccc(Br)cc1 (stereo unspecified) | i | i | i | i | i
C=C(C)Cn1c(SCC(=O)N/N=C/c2cccc(O)c2)nc2ccccc2c1=O | i | i | i | i | -35
CCN(CC)S(=O)(=O)c1ccc(C(=O)Nn2cnnc2)cc1 | i | i | i | i | i
COc1ccc(NC(=O)Nc2ccc(F)c(Cl)c2)cc1 | i | i | i | i | -49.0
Cc1ccc(C(OCC(O)CNC(C)c2ccccc2)c2ccccc2)cc1 (stereo unspecified) | i | i | i | i | -38
Cc1cccc(-n2c(=O)[nH]c3c(C(N)=O)nc(CC(C)C)nc32)c1 | i | i | i | i | -36
COc1cccc(NC(=S)N2CCCC2c2ccc(OC)c(OC)c2)c1 (stereo unspecified) | i | i | i | i | -61
O=C(N/N=C/C(Cl)=C/c1ccccc1)c1ccccn1 | i | i | i | i | i
Cc1ccc(OCCN2CCCC2)cc1 | i | i | i | 33.0 | i
Cc1ccc(S(=O)(=O)Nc2ccc3c(c2)OCCO3)cc1C | i | i | i | i | i
Cc1cccc(-c2noc(CN(C(C)C)S(=O)(=O)c3ccc(Br)cc3)n2)c1 | 34.4 | i | i | i | i
Cc1ccc(NC(=O)Cn2c(=O)n(Cc3nc(-c4ccccc4)no3)c(=O)c3ccccc32)c(C)c1 | i | i | i | i | i
N=c1n(CC(=O)c2ccc(Br)s2)c2ccccc2n1Cc1ccccc1 | 49 | i | i | i | i
CC(=O)Nc1ccc(S(=O)(=O)Oc2ccc(N3C(=O)C4CCCCC4C3=O)cc2)cc1 (stereo unspecified) | 38 | i | i | i | -52
COc1cccc(Cn2c(CNS(=O)(=O)c3ccc4c(c3)CCCC4)nc3cccnc32)c1 | i | i | i | i | i
COc1ccc(CCNC(=O)c2ccc3c(c2)N(Cc2cccc(Cl)c2)C(=O)c2ccccc2S3=O)cc1OC (stereo unspecified) | i | i | i | i | i
Cc1ccc(S(=O)(=O)N2CCOCC2)cc1C(=O)NC1CCCCCC1 | i | i | i | i | i
CCOC(=O)CC(NC(=O)C(CC)c1ccccc1)c1ccccc1Cl (stereo unspecified) | i | i | i | i | i
O=C(NCCc1ccc(Cl)cc1)c1cccs1 | i | i | i | i | -32.7
CCN(c1ccc(OC)cc1)S(=O)(=O)c1nnc(NC(=O)c2ccccc2Cl)s1 | i | i | i | i | -41.9!
COc1ccc(S(=O)(=O)N2CCC(c3nc4ccccc4[nH]3)CC2)cc1 | i | i | i | 39 | i
CN(C)S(=O)(=O)Oc1ccsc1C(=O)Nc1ccc(Br)cc1 | i | i | i | i | i
CCc1cccc(C)c1Nc1c(-c2ccc(N3CCOCC3)cc2)nc2ncccn12 | 32 | i | i | i | i
COc1cc(OC)cc(-c2nnc(SCc3c(F)cccc3Cl)o2)c1 | i | i | i | i | -33.0
SMILES | D1 ag | D1 PAM | TRHR agonist | TRHR PAM | D1 antag
COc1ccccc1Nc1nc(N)nc(CN2CCCCC2)n1 | i | i | i | i | i
N#CC1=C(Nc2ccccc2)SC=C(c2ccc(Cl)c(Cl)c2)N=C1N1CCOCC1 | i | i | i | i | -59.7
CC(NC(=O)CSc1nc(-c2ccccc2F)nc2cc(=O)[nH]n12)c1nc2ccccc2n1C (stereo unspecified) | i | i | i | i | i
Cn1cc(CN(C(=O)Nc2ccc(Cl)c(Cl)c2)C2CCCCC2)c2ccccc21 | i | i | i | i | -47
COc1ccc(/C=C2/SC(c3ccc(C)cc3)=NC2=O)cc1OC | i | i | i | i | i
O=C(COC(=O)C1CC1)Nc1ccc(Oc2ccccc2)cc1 | i | i | i | i | -35

Screening data: PubChem, National Center for Advancing Translational Sciences (NCATS)
